Screening data from PubChem BioAssay.
CapD inh = blocks the Bacillus anthracis CapD enzyme; z-score (concentration not given with the values); purified CapD enzyme, fluorescence intensity read-out; hits give low values; 140,000 tested, 0.23% active; in the data active = z-score mostly below about -2.9, no sharp cut-off; inactive = mostly above about -1.9
* hit, by the source's call. The entries come from a sample that favours hits as a whole.

For COC(=O)c1ccc2c(c1)N(CC(=O)N1CCOc3ccc(C)cc31)C(=O)CS2 the results were CapD inh 0.575.
For CN1CCC(=C2c3ccccc3CC(=O)c3sccc32)CC1 the results were CapD inh -0.295.
`COc1cccc(CCOC(=O)NC(Cc2ccccc2)C(=O)OCc2ccccc2)c1` (stereo unspecified) gave CapD inh -0.34.
`CC(=O)Oc1ccccc1N(C(C)=O)S(=O)(=O)c1ccc(C)cc1` gave CapD inh -0.385.
Cc1ccc(Cl)cc1-n1c(=O)cc(N2CC(C)OC(C)C2)[nH]c1=O (stereo unspecified) was read as CapD inh -0.78.
For Cc1ccc(Nc2[nH]c(=O)c3ccccc3c2C(=O)c2ccncc2)cc1 the results were CapD inh -0.225.
`OCCn1c(-c2ccccc2)nc2ccccc21` gave CapD inh 2.36.
`CSc1nc2nc(N)nc(N)c2s1` gave CapD inh -0.635.
For CCCCNC(=O)c1ccc2c(c1)NC(=O)C(C)N2 (stereo unspecified) the results were CapD inh 16.5.
For COc1ccccc1N1C(=O)NC(=O)/C(=C\c2cc(OC)c(O)c(OC)c2)C1=O the results were CapD inh -1.6.
`CN(C)/N=C/c1ccc([N+](=O)[O-])o1` gave CapD inh -4.4*.
`COc1ccc(C2C(C#N)=C(N)Oc3n[nH]c(-c4ccc5c(c4)OCO5)c32)c(OC)c1OC` (stereo unspecified) gave CapD inh -0.025.
Screening O=C1c2ccccc2CC(=O)c2sccc21 returned CapD inh -6.75*.
`CSc1nc2c(=S)[nH]c(=S)[nH]c2s1` gave CapD inh -5.47*.
`COC(CNC(=O)c1ccc2c(=O)n(Cc3ccco3)c(=S)[nH]c2c1)OC` gave CapD inh -0.575.
For NCCSc1sc(=S)sc1SCCN the results were CapD inh -0.58.
`O=C1CC(c2ccc(Cl)cc2)CC(=O)C1/C=N\OCc1nnsc1Cl` (stereo unspecified) gave CapD inh -0.895.
Screening OCc1c(Cl)nc2sccn12 returned CapD inh -0.33.
O=C(NN1S(=O)(=O)c2ccccc2S1(=O)=O)c1ccco1 was read as CapD inh -5.7*.
`O=c1c2cccnc2nc(SCc2ccccc2F)n1Cc1ccccc1` gave CapD inh 1.01.
For CCc1ccc(-n2c(=S)sc3c(=O)[nH]c(SCC(=O)O)nc32)cc1 the results were CapD inh -4.3*.
Clc1ccc(CN2CCN(c3cccc4[nH]ccc34)CC2)cc1Cl was read as CapD inh -0.4.
Cc1ccc(S(=O)(=O)c2nc(Nc3nccs3)sc2Cl)cc1 was read as CapD inh -5.1*.
`O=C(Nc1ccccc1SCc1cccc(C(F)(F)F)c1)c1ccc(Cl)c(Cl)c1` gave CapD inh -0.905.
For O=C(CCSc1nnnn1-c1ccccc1)Nc1cc(C(F)(F)F)ccc1Cl the results were CapD inh -0.39.
Screening O=C(O)c1ccc(Br)o1 returned CapD inh -1.11.
Screening CCCOc1ccc(C(=O)NCC2(c3ccc(OC)cc3)CCOCC2)cc1 returned CapD inh 9.41.
O=C1NC(=S)S/C1=C\C=C\c1ccccc1 was read as CapD inh -4.03*.
For CCSc1ncc(S(=O)(=O)c2ccccc2)c(N)n1 the results were CapD inh -3.
Screening c1ccc2c(c1)sc1ccccc12 returned CapD inh -10.1*.
`COC(=O)CCN1C(=O)/C(=C\c2ccc(O)c(OC)c2)SC1=S` gave CapD inh -0.13.
Screening O=C(N1CCCCC1)C1(c2ccc(Cl)cc2)CCCC1 returned CapD inh -0.07.
For Cc1ccc2onc(CNC(=O)N3CCCCCC3)c2c1 the results were CapD inh 0.18.
For COc1cccc(C2C(C#N)=C(N)Oc3n[nH]c(C)c32)c1OC(=O)N1CCOCC1 (stereo unspecified) the results were CapD inh -0.075.
For CN1C(=O)N(C)C2C1NC(=O)N2CCC(=O)O (stereo unspecified) the results were CapD inh -0.365.
For CCN(CC)c1nc(-c2ccccc2)nc(-c2ccc(Cl)cc2)c1C#N the results were CapD inh 0.32.
`CC1CCC(NC(=O)Cn2c3ccccc3c3cn[nH]c(=O)c32)CC1` (stereo unspecified) gave CapD inh 0.
COc1ccc(C2SCCN2C(=O)c2cc3ccccc3oc2=O)cc1[N+](=O)[O-] (stereo unspecified) was read as CapD inh 0.69.
Screening Cc1oc(-c2ccc(C(=O)NC3CC3)cc2)nc1COc1ccccc1 returned CapD inh 0.15.
Screening CCOC(=O)c1c(NC(=O)CSc2nnc3c4ccccc4n(CC)c3n2)sc2c1CCN(C)C2 returned CapD inh 0.53.
